The campaign covered roughly 360,000 compounds. About 2,300 (0.64%) were called active. Rule as the data show it: active = inhibition mostly above about 40% (no sharp cut-off); inactive = mostly below about 27%. Shown is part of a subset that was picked to be rich in actives.

For the assay, the target named is Sentrin-specific protease 8 (Homo sapiens) (UniProt Q96LD8). In words: human SENP8 protease inhibitors, primary screen, biochemical, fluorescence, Nedd8 protein substrate, uHTS (AID 602440). Conditions: recombinant SENP8, Nedd8 substrate fluorescence; at 20 µM; stronger effect = higher value.
Sentrin-specific protease 8 (Homo sapiens), sequence (Q96LD8 whole entry, looked up): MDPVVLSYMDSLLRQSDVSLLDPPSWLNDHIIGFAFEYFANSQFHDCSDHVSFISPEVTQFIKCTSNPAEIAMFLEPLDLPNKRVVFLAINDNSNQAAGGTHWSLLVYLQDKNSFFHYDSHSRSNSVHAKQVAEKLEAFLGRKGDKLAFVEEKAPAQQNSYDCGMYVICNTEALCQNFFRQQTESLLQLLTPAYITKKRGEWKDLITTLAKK
Broadly, the inhibition is the change of the read-out against control, counted positive when it falls. Take `CN(C)C(=O)Oc1ccc2c(c1)O/C(=C\c1ccccc1)C2=O`: the inhibition was -9.7% (inactive).

As for `CCOC(=O)CC(SP1(=S)OCC2(CCCCO2)C(C2CCCCO2)O1)C(=O)OCC` (stereo not given), the inhibition is 2.3% (inactive).

Regarding `CC(C(=O)Nc1ccc(Cl)cc1Cl)N1CC=C(c2ccccc2)CC1` (stereo not given), the inhibition was 26.7% (inactive).

As for `CC(=O)OC1C2(CC3N4C(=O)C5(CO)SSC4(CC31O)C(=O)N5C)OC(C)C(C)(C)C2=O` (stereo not given), the inhibition is -4.6% (inactive).

Take `CCN(CC)c1ccc([N+](=O)[O-])c2cccnc12`: the inhibition was 36.3% (inactive).

Consider `COc1ccccc1N=Nc1c(O)[nH]c(=S)[nH]c1=O`, for which the inhibition was 49% (active).

In the case of `c1cc2c(cc1C1OCC3C(c4ccc5c(c4)OCO5)OCC13)OCO2` (stereo not given), the inhibition is 62.3% (active).

For `CN(c1ccccc1)c1ccc([N+](=O)[O-])c2nonc12`, the inhibition was 44.1% (active).

For the compound `O=C(O)CCn1cc(C=C2C(=O)NC(=S)NC2=O)c(-c2cccc(Br)c2)n1`, the inhibition was 2.3% (inactive).

For `CNC(=O)N(C)c1nnc(C(C)(C)C)s1`, the inhibition is 17.7% (inactive).

On to `CC(Cc1ccccc1)NCCC(c1ccccc1)c1ccccc1` (stereo not given), for which the inhibition was 8.1% (inactive).

For `C[C@]12CC[C@H](O)C[C@H]1CC[C@@H]1C2CC[C@]2(C)[C@@H](C3=CC(=O)OC3)[C@@H](O)C[C@]12O` (stereo not given in full), the inhibition was 15.3% (inactive).

`C=CC12CN(C)[C@@H]3C4CO[C@H](C[C@H]41)[C@]1(C(=O)Nc4ccccc41)[C@@H]32` (stereo not given in full): the inhibition is 40.4% (active).

Turning to `O=c1[nH]c(=O)n(CCc2ccccc2)c(O)c1/C=N/N1CCOCC1`, the inhibition is 11.3% (inactive).

`Cc1ccc(Cn2c(C)c3cnn(CC(=O)N4CCC5(CC4)OCCO5)c(=O)c3c2C)cc1`: the inhibition was -29% (inactive).

In the case of `c1ccc(N2Cc3ccccc3-n3nncc3C2)nc1`, the inhibition is 14.6% (inactive).

With `COC(=O)C1=C(c2ccc(F)cc2OCc2ccccc2)C[C@@H]2CC[C@H]1N2C(=O)NCc1ccc(OC)c(OC)c1`, the inhibition was 14.1% (inactive).

Turning to `N[C@@H](Cc1c[nH]c2ccccc12)c1nnc(SCc2c(F)cccc2Cl)o1`, the inhibition is 18% (inactive).

Consider `CCN(CC)CCOC(=O)c1cc2cc(COC)ccc2o1`, for which the inhibition is 15.2% (inactive).

`CC1=C2C(=O)C3C(CC=C4CC(OC5OC(O)C(O)C(O)C5CO)CCC43C)C2CCC12OC1CC(C)CNC1C2C` (stereo not given): the inhibition is 41.4% (active).

For `CC(=O)Nc1ccc(C(=O)C(Cc2ccccc2)N(C)C)cc1` (stereo not given), the inhibition was -0.4% (inactive).

Consider `C[C@]12CCCCC1=CC(=O)C1C2CC[C@@]2(C)C1C[C@@H](F)[C@@H]2O` (stereo not given in full), for which the inhibition is -0.8% (inactive).

For the compound `C=Cn1ccnc1P(=S)(c1cc(N(CC)CC)ns1)c1nccn1C=C`, the inhibition was 1.5% (inactive).

Turning to `CC(=CCOc1ccc2ccc(=O)oc2c1)C1=CC(=O)C(C)(C)O1`, the inhibition is -260% (inactive).

`O=C1N=c2ccccc2=C/C1=C\c1c(O)[nH]c(=S)[nH]c1=O`: the inhibition is -52.5% (inactive).

`CC(C)CN1CCN(Cc2ccccc2C(F)(F)F)CC1CCO` (stereo not given): the inhibition was -4% (inactive).

As to `O=C(O)C1CSC(c2cccnc2)N1` (stereo not given), the inhibition was 6.7% (inactive).

For the compound `O=C1NC(=O)N(c2ccccc2)C(=O)/C1=C/c1ccc([N+](=O)[O-])s1`, the inhibition is 64.6% (active).

As to `CCOC(=O)[C@]12Cc3ccccc3[C@H]1N(C1CCCCC1)C(=O)c1cc(OC)ccc12`, the inhibition is -7.7% (inactive).

`CCCCCCCCCCCCn1ccc(=N)cc1`: the inhibition was 26.2% (inactive).

For the compound `CCOC(=O)CNC(=O)N1Cc2cc(N3CCCCC3)ccc2-n2nncc2C1`, the inhibition is -24.7% (inactive).

`CCOCCc1c(O)[nH]c(=S)[nH]c1=O`: the inhibition was 21.8% (inactive).

For the compound `COC1C(O)C(C)OC(OC2CCC3(C=O)C(CCC4C3CCC3(C)C(C5=CC(=O)OC5)CCC43O)C2)C1O` (stereo not given), the inhibition was 66.8% (active).

Consider `CCOP(=O)(OCC)C(NC(=O)c1ccc(OC)cc1)C(Cl)(Cl)Cl` (stereo not given), for which the inhibition was 4.3% (inactive).

As for `COC(=O)C1=C(c2cc3ccccc3o2)C[C@@H]2CC[C@H]1N2C(=O)NC1CCCCC1`, the inhibition was 11.5% (inactive).

Consider `COc1ccc(C(=O)CC2C(=O)N(C)C(=O)N(C)C2=O)cc1`, for which the inhibition was 42.5% (active).

As to `CNP1(NC)=Nc2nn(-c3ccccc3)c(N)c2C(c2ccccc2)=N1`, the inhibition was 21.7% (inactive).

`c1cc2c(cc1[C@H]1OC[C@H]3[C@@H]1CO[C@@H]3c1ccc3c(c1)OCO3)OCO2`: the inhibition is 12.2% (inactive).

Turning to `O=c1c2ccccc2nc(/C=C/c2ccco2)n1-c1ccccc1O`, the inhibition is -36.8% (inactive).

On to `C[N+]12CN3CN(CN(C3)C1)C2`, for which the inhibition was 12.2% (inactive).

`COc1ccc2c(c1)[C@]13CCCCC1C(C2)N(C)CC3` (stereo not given in full): the inhibition was 2% (inactive).

Turning to `O=C1/C(=C\c2ccc3c(c2)OCO3)N2CCC1CC2`, the inhibition is 13.7% (inactive).

For `CCC(C)(O)C(=O)OC1C(=O)OC2CC3C(C)=CC(=O)C(O)C3(C)C3C4(O)OCC23C1C(C)C4O` (stereo not given), the inhibition was 15.7% (inactive).

Regarding `CC(Cc1ccccc1)NC=O` (stereo not given), the inhibition was 50.7% (active).

With `COc1ccc(C(=O)C2CN(C)CC2C(=O)c2ccc(OC)cc2)cc1` (stereo not given), the inhibition was 14.3% (inactive).

Values taken from PubChem BioAssay AID602440 (Sanford-Burnham Center for Chemical Genomics, 2012).
